Results reported in PubChem BioAssay.
The source made the active and inactive calls.

Experiments:
[1] = binders of probe aFSTL3 on microarray, primary screen, stem cell growth factor project, biochemical, small-molecule microarray, fluorescence 635/667 (AID 1064); conditions: higher = more signal;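 note: measures binding of the biotinylated anti-FSTL3 antibody to printed compounds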
[2] = binders from COS7 lysate, DM2A8 probe, primary screen, torsin A project, cell lysate, small-molecule microarray, fluorescence 635/667 (AID 1065); conditions: higher = more signal, COS7 lysate expressing mutant human TOR1A
[3] = binders of probe aFGF2 on microarray, primary screen, stem cell growth factor project, biochemical, small-molecule microarray, fluorescence 635/667 (AID 1067); conditions: higher = more signal;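 note: measures binding of biotinylated aFGF2 protein to printed compounds on slides; z-score merges feature fluorescence and signal-to-noise across triplicate slides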
[4] = binders of probe aFGF10 on microarray, primary screen, stem cell growth factor project, biochemical, small-molecule microarray, fluorescence 635/667 (AID 1071); conditions: higher = more signal;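 note: score merges 667 nm spot intensity and signal to noise from triplicate slides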
[5] = target: Neurogenic locus notch homolog protein 2 (Homo sapiens) (UniProt Q04721); assay: Notch2 binders on small-molecule microarrays, primary screen, biochemical, small-molecule microarray, 635 nm fluorescence, stem cell growth factors (AID 1073); conditions: Notch2 binding, higher = more signal
Sequence of Neurogenic locus notch homolog protein 2 (Homo sapiens) (Q04721 whole entry, looked up, canonical isoform): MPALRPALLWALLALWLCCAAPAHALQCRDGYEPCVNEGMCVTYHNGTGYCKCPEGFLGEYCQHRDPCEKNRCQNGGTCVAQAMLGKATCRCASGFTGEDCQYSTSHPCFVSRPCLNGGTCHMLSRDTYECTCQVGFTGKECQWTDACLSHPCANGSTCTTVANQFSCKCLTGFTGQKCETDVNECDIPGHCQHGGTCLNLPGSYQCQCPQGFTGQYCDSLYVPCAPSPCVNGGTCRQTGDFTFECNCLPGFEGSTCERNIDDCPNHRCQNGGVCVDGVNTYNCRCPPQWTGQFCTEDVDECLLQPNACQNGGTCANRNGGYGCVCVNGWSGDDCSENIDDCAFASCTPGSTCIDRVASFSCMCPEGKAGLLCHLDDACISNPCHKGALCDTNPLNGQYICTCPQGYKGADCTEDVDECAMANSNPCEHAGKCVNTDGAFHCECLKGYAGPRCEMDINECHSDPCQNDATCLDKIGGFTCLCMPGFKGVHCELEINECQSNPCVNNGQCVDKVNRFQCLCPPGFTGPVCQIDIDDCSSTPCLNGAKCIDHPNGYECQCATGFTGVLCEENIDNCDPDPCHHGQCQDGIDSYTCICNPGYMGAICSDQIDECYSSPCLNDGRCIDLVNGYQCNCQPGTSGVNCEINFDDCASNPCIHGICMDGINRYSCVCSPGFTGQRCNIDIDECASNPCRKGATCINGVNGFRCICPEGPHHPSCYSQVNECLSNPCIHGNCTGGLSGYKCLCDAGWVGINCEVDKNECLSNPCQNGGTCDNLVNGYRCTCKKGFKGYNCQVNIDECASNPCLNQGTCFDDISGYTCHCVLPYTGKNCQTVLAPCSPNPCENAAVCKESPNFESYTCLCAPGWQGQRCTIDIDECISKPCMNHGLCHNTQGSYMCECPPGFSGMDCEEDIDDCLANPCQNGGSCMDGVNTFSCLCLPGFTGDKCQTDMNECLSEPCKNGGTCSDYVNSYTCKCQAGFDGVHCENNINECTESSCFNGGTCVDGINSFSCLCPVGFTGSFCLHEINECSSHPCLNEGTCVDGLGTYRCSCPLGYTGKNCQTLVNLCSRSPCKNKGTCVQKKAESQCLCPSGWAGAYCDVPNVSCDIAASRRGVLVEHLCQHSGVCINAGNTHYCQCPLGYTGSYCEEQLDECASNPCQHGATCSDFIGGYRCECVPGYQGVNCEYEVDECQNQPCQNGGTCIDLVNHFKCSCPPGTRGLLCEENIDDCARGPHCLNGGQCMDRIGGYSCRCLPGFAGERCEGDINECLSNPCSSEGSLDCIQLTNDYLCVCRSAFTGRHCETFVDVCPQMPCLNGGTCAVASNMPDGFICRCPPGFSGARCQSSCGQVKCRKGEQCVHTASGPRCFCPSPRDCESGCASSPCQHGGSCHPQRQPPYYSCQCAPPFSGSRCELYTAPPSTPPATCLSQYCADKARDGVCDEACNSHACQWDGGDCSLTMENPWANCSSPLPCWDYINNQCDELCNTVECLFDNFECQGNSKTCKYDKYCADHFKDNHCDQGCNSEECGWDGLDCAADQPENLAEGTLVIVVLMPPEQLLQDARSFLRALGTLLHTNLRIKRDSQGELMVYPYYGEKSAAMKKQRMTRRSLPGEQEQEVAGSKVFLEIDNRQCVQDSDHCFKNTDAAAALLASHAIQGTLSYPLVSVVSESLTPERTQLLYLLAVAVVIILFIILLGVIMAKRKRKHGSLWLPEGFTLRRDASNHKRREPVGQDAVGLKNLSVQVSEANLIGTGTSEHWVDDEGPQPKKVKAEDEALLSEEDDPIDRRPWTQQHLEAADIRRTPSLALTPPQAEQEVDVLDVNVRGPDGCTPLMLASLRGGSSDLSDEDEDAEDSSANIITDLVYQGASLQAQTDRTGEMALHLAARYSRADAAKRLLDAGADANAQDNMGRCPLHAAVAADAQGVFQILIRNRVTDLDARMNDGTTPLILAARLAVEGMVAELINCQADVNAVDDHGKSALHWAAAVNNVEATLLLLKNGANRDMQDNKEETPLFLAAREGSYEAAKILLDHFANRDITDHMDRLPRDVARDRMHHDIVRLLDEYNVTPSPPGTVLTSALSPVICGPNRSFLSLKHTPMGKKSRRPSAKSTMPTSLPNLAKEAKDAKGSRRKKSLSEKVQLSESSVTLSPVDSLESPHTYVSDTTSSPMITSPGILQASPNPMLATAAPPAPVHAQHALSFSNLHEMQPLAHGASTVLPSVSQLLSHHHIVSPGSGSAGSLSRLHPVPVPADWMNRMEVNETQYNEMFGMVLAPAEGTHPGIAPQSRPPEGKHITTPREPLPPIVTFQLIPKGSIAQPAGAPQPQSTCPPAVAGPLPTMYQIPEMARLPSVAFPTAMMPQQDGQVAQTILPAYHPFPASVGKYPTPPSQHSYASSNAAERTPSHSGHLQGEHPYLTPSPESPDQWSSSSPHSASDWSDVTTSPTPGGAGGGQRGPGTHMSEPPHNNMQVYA

[6] = target: Pro-neuregulin-1, membrane-bound isoform (Homo sapiens) (UniProt Q02297); assay: NRG1 binders on small-molecule microarrays, primary screen, psychiatric disease protein project, biochemical, small-molecule microarray, fluorescence 635/667 (AID 1075); conditions: NRG1 binding, 635 nm fluorescence, higher = more signal;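 note: score combines 667 nm spot fluorescence with signal to noise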
Sequence of Pro-neuregulin-1, membrane-bound isoform (Homo sapiens) (Q02297 whole entry, looked up, the tested form may be a part, canonical isoform): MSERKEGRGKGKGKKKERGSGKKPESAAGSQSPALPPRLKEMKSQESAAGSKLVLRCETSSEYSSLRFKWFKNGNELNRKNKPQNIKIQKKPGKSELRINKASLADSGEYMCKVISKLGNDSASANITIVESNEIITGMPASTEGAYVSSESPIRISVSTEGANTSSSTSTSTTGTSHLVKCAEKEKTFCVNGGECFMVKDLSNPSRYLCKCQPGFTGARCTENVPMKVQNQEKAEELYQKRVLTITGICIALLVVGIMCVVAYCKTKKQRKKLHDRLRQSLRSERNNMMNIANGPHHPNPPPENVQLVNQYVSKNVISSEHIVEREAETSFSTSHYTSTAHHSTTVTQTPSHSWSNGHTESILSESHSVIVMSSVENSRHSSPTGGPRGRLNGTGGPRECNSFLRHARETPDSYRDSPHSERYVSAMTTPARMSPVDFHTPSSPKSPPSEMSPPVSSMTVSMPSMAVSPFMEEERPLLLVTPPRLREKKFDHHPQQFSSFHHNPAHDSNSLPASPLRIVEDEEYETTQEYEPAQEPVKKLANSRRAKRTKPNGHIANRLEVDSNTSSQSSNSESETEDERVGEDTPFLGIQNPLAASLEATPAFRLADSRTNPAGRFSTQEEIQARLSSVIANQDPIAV

[7] = system: Neuregulin-1 EGF-like domain; assay: binders of neuregulin-1 EGF-like domain, primary screen, biochemical, small-molecule microarray, 635 nm fluorescence (AID 1081); conditions: small-molecule microarray binding, higher = more signal;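 note: binding of the protein to compounds printed on small-molecule microarray slides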
[8] = FRG1 promoter luciferase signal modulators, primary screen, FRG1 inhibition for FSHD, cell-based, C2C12 myotubes, firefly/Renilla luciferase, luminescence (AID 1084); conditions: higher = more signal, called active from +8 up or from −8 down
[9] = binders of probe aFST on microarray, primary screen, stem cell growth factor project, biochemical, small-molecule microarray, fluorescence 635/667 (AID 1086); conditions: higher = more signal;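 note: score merges 667 nm fluorescence with signal-to-noise of each printed compound spot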
[10] = binders of probe aHhip on microarray, primary screen, stem cell growth factor project, biochemical, small-molecule microarray, fluorescence 635/667 (AID 1087); conditions: higher = more signal;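 note: score merges spot fluorescence at 667nm with spot signal to noise ratio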

SMILES | composite z-score [1] | composite z-score [2] | composite z-score [3] | composite z-score [4] | composite z-score [5] | composite z-score [6] | composite z-score [7] | z-score [8] | composite z-score [9] | composite z-score [10]
CCOC(=O)C[C@H]1[C@H](OC(=O)Cc2ccc3c(c2)OCO3)[C@@H](NC(=O)CC(C)C)c2cc(OCCCO)ccc2N1C(=O)c1ccccc1 | -0.0798 | 0.128 | 0.0021 | 0.782 | 0.797 | -0.0284 | 0.855 | -1.2 (inactive) | 0.0004 | -0.0994
COc1ccc([Si](C)(C)[C@@H]2[C@@H](CC(=O)N(CCO)Cc3ccccc3)O[C@]3(C(=O)N(Cc4cccc(N5CCC5=O)c4)c4ccccc43)[C@H]2C)cc1 | -0.113 | 0.861 | -0.116 | 0.434 | 0.205 | 0.712 | 1.13 | -0.645 (inactive) | 0.147 | 0.0373
COCCOC(=O)N1C(=O)[C@@]2(c3cc(C#CC4=CCCCC4)ccc31)[C@H](C(=O)NC[C@H](O)c1ccccc1)[C@H]1C(=O)O[C@H](c3ccccc3)[C@H](c3ccccc3)N1[C@@H]2c1ccc(OCCO)cc1 | -0.409 | 0.782 | -0.0566 | 0.478 | 1.26 | 1.12 | 1.26 | 0.916 (inactive) | 0.575 | -0.0645
[N-]=[N+]=NCc1ccccc1C[C@]1(C(N)=O)N=C(c2ccc(OCCCO)cc2)O[C@H]1c1ccccc1CN=[N+]=[N-] | 1.15 | 1.14 | 0.128 | 0.616 | 1.09 | 1.74 | 1 | -1.55 (inactive) | 0.823 | -0.3
C=CCC(OC(C)=O)[C@@H]1[C@@H](N(Cc2cccc3ccccc23)C(=O)Cc2ccc(F)cc2)c2cc(OCCCO)ccc2N1C(=O)Cc1ccc2ccccc2c1 (stereo not given in full) | -0.154 | 0.154 | -0.0503 | -0.169 | -0.241 | -0.58 | -0.607 | -1.32 (inactive) | -0.299 | -0.167
CCC(=O)[C@]12O[C@@]3([C@@H]4C(=O)OCC[C@@H]41)N(CC)C(C)=C(C(=O)OC)[C@@H](c1ccccc1)N3C2=O | 0.162 | -0.337 | -0.116 | 0.0911 | -0.925 | 0.0983 | 0.966 | -0.13 (inactive) | -0.255 | 0.176
COCCOC(=O)N1C(=O)[C@@]2(c3ccccc31)[C@H](C(=O)N1CCc3cc(OC)c(OC)cc3C1)[C@H]1C(=O)O[C@H](c3ccccc3)[C@H](c3ccccc3)N1[C@@H]2c1ccccc1OCCO | 0.221 | 0.409 | -0.0009 | 0.66 | 0.809 | 0.607 | 1.04 | -0.381 (inactive) | 0.481 | 0.251
COCCOC(=O)N1C(=O)[C@@]2(c3cc(C#CCCO)ccc31)[C@H](c1ccc(O)cc1)N1[C@H](c3ccccc3)[C@H](c3ccccc3)OC(=O)[C@H]1[C@@H]2C(=O)Nc1nc2ccccc2s1 | -0.243 | 0.184 | 0.0644 | 0.892 | 1.25 | 0.227 | 1.15 | -0.205 (inactive) | 0.293 | -0.16
O=C(NCc1ccccc1)c1ccc(Br)cc1[N+](=O)[O-] | -0.375 | 0.13 | -0.138 | 0.438 | 0.596 | 0.661 | 0.341 | -0.567 (inactive) | 0.514 | -0.114
O=C1c2ccccc2[C@@]2(Cc3ccccc3N(CC(F)(F)F)C2=O)[C@H](c2ccc(CO)cc2)N1C1CCCCC1 | -0.2 | 0.438 | -0.0199 | 0.354 | 0.455 | 0.492 | 1.47 | -0.555 (inactive) | -0.415 | -0.0618
C[C@]1(C(=O)NCc2ccccc2)c2ccccc2C(=O)N(Cc2cc(C(F)(F)F)cc(C(F)(F)F)c2)[C@H]1c1ccc(CO)cc1 | 0.158 | 1.05 | 0.168 | 0.149 | 1.04 | 0.196 | 1.23 | -1.65 (inactive) | 0.185 | -0.359
CC(C)C[C@@H]1NC(=O)[C@H]2C[C@@H](C(=O)NCCCCCC[N+](C)(C)C)[C@@H](c3ccc(O)cc3)N2C1=O | -0.332 | 0.64 | -0.189 | -0.615 | -0.471 | 1.77 | 1.41 | 2.82 (inactive) | 0.0716 | -0.0994
O=C(CS)NCCCCCNC(=O)[C@H]1C[C@H]2C(=O)N[C@@H](Cc3ccccc3)C(=O)N2[C@H]1c1ccc(O)cc1 | 0.593 | 0.395 | -0.0176 | 0.645 | 1.02 | 0.541 | 1.23 | 0.658 (inactive) | 0.446 | -0.0919
C=C(CCCC)/C(=C/C[C@@H](OC(=O)c1ccncc1)c1ccc(CO)o1)c1cnc2ccccc2c1 | -0.297 | 0.702 | 0.0263 | 1.08 | 1.59 | 0.786 | 0.743 | -0.452 (inactive) | 0.972 | 0.224
O=C1O[C@@H](c2ccccc2)[C@@H](c2ccccc2)N2[C@@H](c3ccc(O)cc3)[C@]3(C(=O)Nc4ccccc43)[C@@H](C(=O)N3CCN(c4ncccn4)CC3)[C@H]12 | 0.0022 | 0.637 | 0.142 | 0.0271 | -0.486 | 0.474 | 1.25 | -3.02 (inactive) | 0.0944 | 0.0274
COC(=O)[C@@]1(Cc2ccccc2N=[N+]=[N-])N=C(c2ccc(OCCCO)cc2)O[C@H]1c1ccccc1CN=[N+]=[N-] | 0.413 | 0.378 | -0.0899 | -0.136 | 0.0109 | 1.12 | 1.29 | -1.38 (inactive) | 0.69 | 0.0053

SMILES | composite z-score [1] | composite z-score [2] | composite z-score [3] | composite z-score [4] | composite z-score [5] | composite z-score [6] | composite z-score [7] | z-score [8] | composite z-score [9] | composite z-score [10]
CCCNC(=O)[C@@H]1c2ccccc2C(=O)N(C2CCCCC2)[C@H]1c1ccc(CO)cc1 | -0.162 | 0.325 | -0.0374 | 0.549 | 1.41 | 1.16 | 1.29 | -0.0971 (inactive) | 0.56 | 0.0785
C/C(=N\O)C(=O)NCCCCCNC(=O)OCc1ccccc1 | -0.286 | 0.135 | -0.0711 | 0.418 | 0.475 | 0.0391 | 0.619 | 0.725 (inactive) | 0.271 | -0.226
O=C1OCC=C[C@H]2OC34C=CCN(Cc5ccccc5)C(=O)[C@H]3N(CCCCCO)C(=O)[C@@H]4[C@@H]12 (stereo not given in full) | 1.67 | -0.0288 | -0.187 | -0.179 | -1.38 | 1.13 | 0.631 | 0.443 (inactive) | -0.594 | -0.216
COc1cc2c(cc1OC)CN(C(=O)[C@H]1[C@@H]3C(=O)O[C@@H](c4ccccc4)[C@@H](c4ccccc4)N3[C@@H](c3ccc(O)cc3)[C@]13C(=O)Nc1ccc(C#CC4(O)CCCCCC4)cc13)CC2 | 1.75 | 0.457 | 0.567 | 1.12 | 0.685 | 2.26 | 1.33 | -0.21 (inactive) | 2.53 | 2.29
CCOC(=O)C1=C[C@@H](c2ccccc2)N(S(=O)(=O)c2ccc(C)cc2)[C@H]1c1ccc(F)cc1 | -0.0809 | 0.347 | -0.0317 | 0.493 | 1.6 | 0.871 | 0.949 | -2.62 (inactive) | 0.541 | 0.0139
CO[C@@H]1COC(=O)CC=C[C@H](C)COC(=O)[C@H](Cc2ccccc2)NC(=O)CC=C[C@H]1C | -1.68 | 1.69 | -0.265 | -0.416 | -1.04 | -0.409 | 0.517 | -0.533 (inactive) | -0.515 | -0.179
C=CCOC(=O)[C@@H]1[C@H]2C(=O)O[C@H](c3ccccc3)[C@H](c3ccccc3)N2[C@H](c2ccc(OCCOC(=O)[C@H]3C[C@H]4C(=O)N5CCC[C@H]5C(=O)N4[C@H]3c3ccc(O)cc3)cc2)[C@@]12C(=O)Nc1ccccc12 | -0.536 | 0.774 | -0.0169 | 0.691 | 0.742 | 0.968 | 1.3 | -0.619 (inactive) | -0.0007 | -0.0994
COCCOC(=O)N1C(=O)[C@@]2(c3cc(C#CCNC(N)=O)ccc31)[C@H](c1ccc(OCCO)cc1)N1[C@H](c3ccccc3)[C@H](c3ccccc3)OC(=O)[C@H]1[C@@H]2C(=O)N1CCCCCCC1 | 2.75 | 0.0698 | 0.128 | 0.209 | 0.315 | -0.0446 | -0.116 | -0.271 (inactive) | 1.46 | 0.167
COc1cc2c(cc1OC)CN(C(=O)[C@@H]1[C@H]3C(=O)O[C@H](c4ccccc4)[C@H](c4ccccc4)N3[C@H](c3ccccc3OCCO)[C@@]13C(=O)Nc1ccccc13)CC2 | -1.08 | 1.04 | -0.148 | 0.575 | 0.803 | 1.39 | 1.18 | -0.268 (inactive) | -0.44 | -0.702
C=CCN(C(=O)C1N(c2ccc(CCO)cc2)C(=O)C2C(C(=O)O)C3C=CC21O3)C(C)(C)C (stereo not given) | 1.73 | -1.15 | -0.243 | -2.12 | -2.34 | -0.367 | 0.915 | 0.4 (inactive) | -1.08 | -0.403
C=CC[C@]1(C(=O)N2CCCCC2)N=C(c2ccc(OCCCO)cc2)O[C@H]1c1ccccc1N=[N+]=[N-] | 1.16 | 1.11 | 0.256 | 0.984 | 1.5 | 1.67 | 1.24 | -2.1 (inactive) | 1.87 | -0.0237
COC(=O)c1c(CC[C@@H](CO)NC(=O)N[C@H](Cn2cc(-c3cncn3C)nn2)C(C)C)oc(C(C)=O)c1C(=O)OC | -0.151 | 0.874 | -0.043 | 0.66 | 0.193 | 0.692 | 1.09 | 0.0938 (inactive) | -0.201 | -0.261
COCCOC(=O)N1C(=O)[C@@]2(c3cc(C#CCNC(N)=O)ccc31)[C@H](c1ccccc1OCCO)N1[C@H](c3ccccc3)[C@H](c3ccccc3)OC(=O)[C@H]1[C@@H]2C(=O)NC[C@H](O)c1ccccc1 | -0.342 | 1.27 | -0.0083 | 0.658 | 0.472 | 1.54 | 1.21 | -0.163 (inactive) | 0.512 | -0.0672
O=[N+]([O-])c1ccc(C[n+]2ccc3ccc(O)cc3c2)o1 | -0.493 | 0.449 | -0.146 | 0.169 | 0.37 | 1.49 | 1.11 | 0.468 (inactive) | 0.147 | -0.411
C=CCc1cccc([C@@H]2[C@@H](C)CC[C@H]3C(=O)N4[C@H](c5cccc(CC=C)c5)[C@@H](C)CC[C@H]4C(=O)N23)c1 | 0.0575 | 0.537 | -0.0677 | 0.873 | 1.07 | 1.12 | 0.536 | 0.313 (inactive) | 0.56 | 0.154
COc1ccc(CCN2C(=O)[C@@]3(c4ccc([N+](=O)[O-])cc4)CC(=O)N(CC45CC6CC(CC(C6)C4)C5)[C@@H]3c3ccc(CO)cc32)cc1 | 0.188 | -0.063 | 0.0201 | 0.142 | -0.18 | 0.978 | 0.956 | -0.241 (inactive) | -0.0561 | -0.0296
